Measured values from PubChem BioAssay (EPA / NIEHS).
Calls of active or inactive are those of the source. The calls were made as follows: active = hit-call score of the fitted dose curve at least 0.9, where 1 is the maximum; inactive = score below 0.9.

Experiments:
Conditions in all cases: mRNA level, 48 h; actives raise or lower the signal
[1] = read-out: Bcl-2 (BID) gene, BID (gene 637); experiment: LTEA_HepaRG_BID: Life Technologies and Expression Analysis (LTEA) Assay for Bcl-2 (BID) gene using HepaRG (AID 2283476)
In short: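 Gene expression by qRT-PCR in HepaRG cells after 48 h exposure, duplicate wells, eight half-log concentrations topping at 100 uM in 0.5% DMSO. Normalized to ACTB, GAPDH, POLR2A; bidirectional fitting relative to DMSO.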

[2] = read-out: Caspase-3 (Homo sapiens) (UniProt P42574); experiment: LTEA_HepaRG_CASP3: Life Technologies and Expression Analysis (LTEA) Assay for cysteine-aspartic acid protease (CASP3) using HepaRG (AID 2283477)
In short: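 Read-out is CASP3 mRNA level by TaqMan qRT-PCR in human HepaRG cells after 48 h chemical exposure. Eight half-log concentrations topping at 100 uM were tested in 0.5% DMSO; gain or loss was fitted relative to DMSO.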

[3] = read-out: Cytochrome P450 (CYP24A1), CYP24A1 (gene 1591); experiment: LTEA_HepaRG_CYP24A1: Life Technologies and Expression Analysis (LTEA) Assay for Cytochrome P450 (CYP24A1) using HepaRG (AID 2283478)
In short: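 HepaRG, 48 h chemical exposure, 8-pt half-log CRC from 100 uM, 0.5% DMSO vehicle, duplicates. Endpoint: CYP24A1 mRNA by Fluidigm TaqMan qRT-PCR, normalized ACTB/GAPDH/POLR2A; gain/loss fit vs DMSO.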

[4] = read-out: Cytochrome P450 (CYP1A2), CYP1A2 (gene 1544); experiment: LTEA_HepaRG_CYP1A2: Life Technologies and Expression Analysis (LTEA) Assay for Cytochrome P450 (CYP1A2) using HepaRG (AID 2283479)
In short: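 CYP1A2 transcript induction or loss, quantified by Fluidigm qRT-PCR against three housekeeping genes, was fitted bidirectionally against 0.5% DMSO controls. Human HepaRG cells received eight half-log concentrations from 100 uM over 48 h.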

[5] = read-out: cysteine-aspartic acid protease (CASP8), CASP8 (gene 841); experiment: LTEA_HepaRG_CASP8: Life Technologies and Expression Analysis (LTEA) Assay for cysteine-aspartic acid protease (CASP8) using HepaRG (AID 2283480)
In short: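 Differentiated human HepaRG cells, plated 48 h then switched to serum-free induction medium, were exposed in duplicate for 48 h to 8 half-log concentrations up to 100 uM in 0.5% DMSO. CASP8 mRNA was quantified by qRT-PCR, normalized to ACTB/GAPDH/POLR2A.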

[6] = read-out: Cytochrome P450 (CYP2B6), CYP2B6 (gene 1555); experiment: LTEA_HepaRG_CYP2B6: Life Technologies and Expression Analysis (LTEA) Assay for Cytochrome P450 (CYP2B6) using HepaRG (AID 2283481)
In short: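 HepaRG cells plated 48 h, switched to serum-free induction medium, then dosed 48 h (8 points, half-log from 100 uM, 0.5% DMSO). RNA isolated; CYP2B6 expression measured by qRT-PCR; gain or loss fitted relative to DMSO.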

[7] = read-out: Cytochrome P450 2C19 (Homo sapiens) (UniProt P33261); experiment: LTEA_HepaRG_CYP2C19: Life Technologies and Expression Analysis (LTEA) Assay for CYP2C19 using HepaRG (AID 2283482)
In short: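 Transcript levels of CYP2C19 were quantified by qRT-PCR after HepaRG cells were treated for 48 hours with test chemicals up to 100 uM (eight half-log concentrations, 0.5% DMSO vehicle). Gain or loss of signal was fitted relative to DMSO.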

[8] = read-out: CYP2E1 (gene 1571); experiment: LTEA_HepaRG_CYP2E1: Life Technologies and Expression Analysis (LTEA) Assay for CYP2E1 using HepaRG (AID 2283485)
In short: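 HepaRG cells, plated 48 h, then exposed 48 h in serum-free induction medium to eight half-log concentrations from 100 uM in 0.5% DMSO, duplicate. CYP2E1 mRNA by qRT-PCR, normalized to ACTB/GAPDH/POLR2A; bidirectional fit versus DMSO.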

[9] = read-out: CYP4A11 (gene 1579); experiment: LTEA_HepaRG_CYP4A11: Life Technologies and Expression Analysis (LTEA) Assay for CYP4A11 using HepaRG (AID 2283486)
In short: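 HepaRG, 48 h chem exposure, 8 conc (100 uM top, half-log), 0.5% DMSO vehicle; qRT-PCR readout, housekeeping-gene normalized; bidirectional curve fit vs DMSO baseline.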

[10] = read-out: Cytochrome P450 3A4 (Homo sapiens) (UniProt P08684); experiment: LTEA_HepaRG_CYP3A4: Life Technologies and Expression Analysis (LTEA) Assay for CYP3A4 using HepaRG (AID 2283487)
In short: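 Differentiated HepaRG cells in serum-free induction medium exposed in duplicate for 48 h to 8 half-log concentrations up to 100 uM in 0.5% DMSO. CYP3A4 mRNA measured by qRT-PCR normalized to ACTB, GAPDH and POLR2A; bidirectional fit versus DMSO.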

[11] = read-out: DNA damage-inducible transcript 3 (DDIT3), DDIT3 (gene 1649); experiment: LTEA_HepaRG_DDIT3: Life Technologies and Expression Analysis (LTEA) Assay for DNA damage-inducible transcript 3 (DDIT3) using HepaRG (AID 2283488)
In short: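 HepaRG cells, 48 h after plating, exposed 48 h in serum-free induction medium to 8 half-log concentrations up to 100 uM in 0.5% DMSO, in duplicate. DDIT3 mRNA measured by TaqMan qRT-PCR, normalized to ACTB, GAPDH and POLR2A. Fitted bidirectionally against DMSO.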

[12] = read-out: Pro-epidermal growth factor (Homo sapiens) (UniProt P01133); experiment: LTEA_HepaRG_EGF: Life Technologies and Expression Analysis (LTEA) Assay for Epidermal growth factor (EGF) using HepaRG (AID 2283489)
In short: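 HepaRG, 48 h dosing, 100 uM top, half-log x8, 0.5% DMSO. Readout: TaqMan qRT-PCR (Fluidigm array), housekeeping-normalized. Gain or loss of signal fit vs DMSO.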

[13] = read-out: Early growth response protein 1 (EGR1) transcription factor, EGR1 (gene 1958); experiment: LTEA_HepaRG_EGR1: Life Technologies and Expression Analysis (LTEA) Assay for Early growth response protein 1 (EGR1) transcription factor using HepaRG (AID 2283490)
In short: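 Differentiated human HepaRG cells in serum-free induction medium were exposed in duplicate for 48 h to eight concentrations (top 100 uM, half-log steps) in 0.5% DMSO. EGR1 mRNA was quantified by qRT-PCR, normalized to ACTB, GAPDH and POLR2A, and fitted bidirectionally versus DMSO.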

[14] = read-out: Ezrin (EZR), EZR (gene 7430); experiment: LTEA_HepaRG_EZR: Life Technologies and Expression Analysis (LTEA) Assay for Ezrin (EZR) using HepaRG (AID 2283491)
In short: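 Differentiated human HepaRG cells, 48 h after plating, were exposed in serum-free induction medium for 48 hours to eight half-log concentrations up to 100 uM in 0.5% DMSO. EZR mRNA was measured by TaqMan qRT-PCR, normalized to ACTB, GAPDH and POLR2A, and fitted bidirectionally against DMSO.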

[15] = read-out: Cytochrome P450 3A7 (Homo sapiens) (UniProt P24462); experiment: LTEA_HepaRG_CYP3A7: Life Technologies and Expression Analysis (LTEA) Assay for CYP3A7 using HepaRG (AID 2283492)
In short: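 Human HepaRG liver cells, 48 h post-plating, switched to serum-free induction medium and exposed in duplicate for 48 h. Dosing: 100 uM top, half-log dilutions, 8 points, 0.5% DMSO vehicle. Read-out: CYP3A7 mRNA, gain or loss fitted against DMSO baseline.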

[16] = read-out: CYP3A5 (gene 1577); experiment: LTEA_HepaRG_CYP3A5: Life Technologies and Expression Analysis (LTEA) Assay for CYP3A5 using HepaRG (AID 2283493)
In short: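 HepaRG cells, plated 48 h then in serum-free induction medium, dosed in duplicate for 48 h with eight half-log concentrations up to 100 uM in 0.5% DMSO. Gene mRNA by Fluidigm TaqMan qRT-PCR, normalized to ACTB, GAPDH, POLR2A.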

[17] = read-out: Fatty Acid-Binding Protein 1 (FABP1), FABP1 (gene 2168); experiment: LTEA_HepaRG_FABP1: Life Technologies and Expression Analysis (LTEA) Assay for Fatty Acid-Binding Protein 1 (FABP1) using HepaRG (AID 2283494)
In short: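 Differentiated human HepaRG cells were exposed in duplicate for 48 h in serum-free induction medium to 8-point half-log concentration series topping at 100 uM in 0.5% DMSO. FABP1 mRNA measured by TaqMan qRT-PCR, normalized to ACTB/GAPDH/POLR2A; bidirectional fit versus DMSO.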

[18] = read-out: CYP2C8 (gene 1558); experiment: LTEA_HepaRG_CYP2C8: Life Technologies and Expression Analysis (LTEA) Assay for CYP2C8 using HepaRG (AID 2283483)
In short: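 Differentiated human HepaRG cells were exposed for 48 h in serum-free induction medium to eight half-log concentrations up to 100 uM in 0.5% DMSO, in duplicate. CYP2C8 mRNA was measured by TaqMan qRT-PCR, normalized to ACTB, GAPDH and POLR2A, and fitted bidirectionally against DMSO.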

[19] = read-out: Cytochrome P450 4A22 (Homo sapiens) (UniProt Q5TCH4); experiment: LTEA_HepaRG_CYP4A22: Life Technologies and Expression Analysis (LTEA) Assay for Cytochrome P450 4A22 (CYP4A22) using HepaRG (AID 2283495)
In short: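 Readout is CYP4A22 transcript induction or loss, quantified by qRT-PCR and normalized to ACTB, GAPDH and POLR2A. Human HepaRG cells receive test chemicals for 48 h at eight half-log concentrations from 100 uM in 0.5% DMSO.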

[20] = read-out: CYP2C9 (gene 1559); experiment: LTEA_HepaRG_CYP2C9: Life Technologies and Expression Analysis (LTEA) Assay for CYP2C9 using HepaRG (AID 2283484)
In short: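 Differentiated human HepaRG cells were exposed 48 h in serum-free induction medium to eight half-log concentrations up to 100 uM in 0.5% DMSO. CYP2C9 mRNA was measured by qRT-PCR, normalized to ACTB, GAPDH and POLR2A, and fitted bidirectionally against DMSO.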

Measured: AC50

Sequence of Cytochrome P450 3A4 (Homo sapiens) (P08684 whole entry, looked up): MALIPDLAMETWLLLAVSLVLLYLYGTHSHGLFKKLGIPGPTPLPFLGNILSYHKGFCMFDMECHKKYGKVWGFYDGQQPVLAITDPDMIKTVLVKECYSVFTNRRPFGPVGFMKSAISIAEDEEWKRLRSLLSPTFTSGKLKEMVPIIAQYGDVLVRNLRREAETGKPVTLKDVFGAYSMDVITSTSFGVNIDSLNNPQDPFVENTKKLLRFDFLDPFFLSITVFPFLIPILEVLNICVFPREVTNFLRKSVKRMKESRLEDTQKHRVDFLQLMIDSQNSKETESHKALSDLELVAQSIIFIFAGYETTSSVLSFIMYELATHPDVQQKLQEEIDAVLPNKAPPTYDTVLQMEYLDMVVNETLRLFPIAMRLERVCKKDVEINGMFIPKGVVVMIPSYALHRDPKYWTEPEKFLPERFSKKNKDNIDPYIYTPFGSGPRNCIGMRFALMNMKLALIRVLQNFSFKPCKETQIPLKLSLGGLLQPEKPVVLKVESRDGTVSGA
Sequence of Cytochrome P450 3A7 (Homo sapiens) (P24462 whole entry, looked up): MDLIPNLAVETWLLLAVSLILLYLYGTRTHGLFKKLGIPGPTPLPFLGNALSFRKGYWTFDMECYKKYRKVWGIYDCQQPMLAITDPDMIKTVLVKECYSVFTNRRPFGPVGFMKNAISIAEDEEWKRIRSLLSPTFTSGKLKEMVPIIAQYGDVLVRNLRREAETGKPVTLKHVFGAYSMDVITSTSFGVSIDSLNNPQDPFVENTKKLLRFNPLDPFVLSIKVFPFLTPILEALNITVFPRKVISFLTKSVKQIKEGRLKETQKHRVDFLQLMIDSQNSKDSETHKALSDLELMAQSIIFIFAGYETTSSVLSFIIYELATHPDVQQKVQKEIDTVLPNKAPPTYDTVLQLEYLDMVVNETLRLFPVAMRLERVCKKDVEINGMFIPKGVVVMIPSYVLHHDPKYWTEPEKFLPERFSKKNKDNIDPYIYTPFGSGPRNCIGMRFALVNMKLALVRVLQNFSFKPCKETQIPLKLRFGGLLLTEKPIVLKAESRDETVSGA
Sequence of Cytochrome P450 2C19 (Homo sapiens) (P33261 whole entry, looked up): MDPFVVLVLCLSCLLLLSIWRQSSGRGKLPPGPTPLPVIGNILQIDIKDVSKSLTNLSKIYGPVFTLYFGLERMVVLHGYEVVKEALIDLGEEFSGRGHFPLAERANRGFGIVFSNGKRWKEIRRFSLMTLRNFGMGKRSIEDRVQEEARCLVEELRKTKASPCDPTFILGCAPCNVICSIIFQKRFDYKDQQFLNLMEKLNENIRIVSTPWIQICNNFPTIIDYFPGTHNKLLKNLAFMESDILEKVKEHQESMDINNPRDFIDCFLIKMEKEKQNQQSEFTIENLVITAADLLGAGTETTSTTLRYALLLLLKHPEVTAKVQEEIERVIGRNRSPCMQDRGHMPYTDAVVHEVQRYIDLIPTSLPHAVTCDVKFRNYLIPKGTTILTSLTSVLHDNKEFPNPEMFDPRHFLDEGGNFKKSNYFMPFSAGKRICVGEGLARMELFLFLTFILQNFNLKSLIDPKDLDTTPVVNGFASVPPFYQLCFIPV
Sequence of Caspase-3 (Homo sapiens) (P42574 whole entry, looked up): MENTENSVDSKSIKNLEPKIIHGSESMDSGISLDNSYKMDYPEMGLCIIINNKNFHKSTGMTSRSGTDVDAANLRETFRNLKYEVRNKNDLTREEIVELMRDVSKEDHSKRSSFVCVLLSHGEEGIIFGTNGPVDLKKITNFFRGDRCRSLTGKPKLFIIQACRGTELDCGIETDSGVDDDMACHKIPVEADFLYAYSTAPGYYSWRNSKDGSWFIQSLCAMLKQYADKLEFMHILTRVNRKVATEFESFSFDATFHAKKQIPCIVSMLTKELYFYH

CCOC(=O)COc1cc(-c2nn(C)c(OC(F)F)c2Cl)c(F)cc1Cl
active: [6] 63.5 µM | [7] 50 µM | [8] 16.3 µM | [10] 22.8 µM | [15] 30.1 µM
not listed: [18] | [19] | [20]
inactive: all other assays above

C[Si](Cn1cncn1)(c1ccc(F)cc1)c1ccc(F)cc1
active: [1] 50 µM | [4] 85.6 µM | [6] 68.8 µM | [7] 80.1 µM | [18] 71.8 µM | [8] 19.4 µM | [9] 25.9 µM | [10] 82.4 µM | [15] 81.9 µM | [17] 76.9 µM | [19] 15.8 µM
inactive: [2] | [3] | [5] | [12] | [13] | [14]

CCc1cnc(C2=NC(C)(C(C)C)C(=O)N2)c(C(=O)O)c1 (configuration not stated)
not listed: [11] | [16]
inactive: all other assays above
